Wnt act – activators of Wnt/beta-catenin signaling | Wnt/beta-catenin reporter cell assay, activator, plate reader | activation, % at 9.35 µM | hit rate 1.2% among 300,000 | AID 743398; in the data active = activation above about 30%, passing the limit was not always enough; inconclusive = no clear call, values can overlap the other calls
PfHsp90 set2 – growth inhibition of yeast expressing Plasmodium Hsp90. S. cerevisiae expressing PfHsp90, BacTiter-Glo ATP, 48 h; yeast lacking PDR1 and PDR3 efflux regulators. inhibition, % at 9.4 µM. hit rate 0.32% among 310,000. AID 504621;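 active = every replicate shows inhibition above about 80%, whatever the replicate mean, limit read from the data; inconclusive = mean inhibition reaches the set limit but some replicate falls short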
MITF act – MITF TRPM1 promoter activation in melanoma cells; SK-MEL-5 TRPM1-promoter luciferase, 24 h; % of positive control, neutral wells = 0; activation, % at 12.5 µM; hit rate 0.75% among 300,000; AID 588334;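 active = mean activation of at least 80% with every replicate also reaching 80%; inconclusive = mean reaches 80% but some replicate falls short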
Glyco luc inh – N-linked glycosylation inhibition; reporter increase, % at 12.5 µM; hit rate 0.23% among 360,000; D54 ERlucT glycosylation luciferase reporter, 24 h; percent of 100 nM tunicamycin response;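 active = mean luciferase reporter signal, scaled so untreated is 0 and the glycosylation-blocking control 100, at or above a set limit in every replicate; inconclusive = mean reaches the limit but not every replicate does; inactive = mean below the limit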;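 also: luciferase carries N-glycosylation sites so blocking glycosylation raises the light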
Vif imaging – inhibitors of HIV Vif; HEK293T cells, Vif self-association by quenched fluorescence, imaging, 24 h; inhibition, % at 7.49 µM; hit rate 0.35% among 340,000; AID 602346; in the data active = inhibition above about 50%, passing the limit was not always enough; inconclusive = no clear call, values can overlap the other calls; inactive = below about 31%
esBAF inh – inhibitors of esBAF chromatin remodeling in mouse ES cells. reporter increase, % at 12.5 µM. hit rate 2% among 350,000. Bmi1-luciferase knock-in reporter, 24 h; 100% = twice the neutral-well signal; in the data active = activation above about 40%; inconclusive = no clear call, values can overlap the other calls;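 also: a rise in the Bmi1 reporter signal indicates esBAF inhibition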
A number is an active result; n = inactive; u = inconclusive; x = no result shown. Shown are actives, neighbours in structure and some others; about 3% of the full set was active somewhere.

SMILES | Wnt act | PfHsp90 set2 | MITF act | Glyco luc inh | Vif imaging | esBAF inh
CCOC(=O)c1cc(-c2ccccc2)sc1NC(=O)CC | n | n | n | n | n | x
COc1ccc(S(=O)(=O)N(C)C[C@H]2Oc3cc(C#CC4CCCC4)ccc3S(=O)(=O)N([C@H](C)CO)C[C@@H]2C)cc1 | x | x | x | x | x | n
CC1=NN(c2ccc([N+](=O)[O-])cc2)C(=O)/C1=C\N(C)C | n | n | n | n | n | x
O=c1cc(CSc2nnc(NC3CCCCC3)s2)nc2sccn12 | n | n | n | n | n | n
COCCN(CC(=O)Nc1cccc(C)c1C)C(=O)c1ccc2ccccc2n1 | n | n | n | n | n | 47
CN(C)S(=O)(=O)c1ccc(N2CCCC2)c(C(=O)Nc2nc3c(ccc4ccccc43)s2)c1 | x | n | n | n | n | n
Cn1c(=O)[nH]c(=O)c2c1nc(N1CCN(Cc3ccccc3)CC1)n2CCCc1ccccc1 | x | n | n | 37 | n | n
O=[N+]([O-])c1ccc(/C=N/n2cnc3ccccc32)s1 | x | 105 | n | n | n | x
CC1CC(C)CN(CCCNC(=O)c2ccc3nc(N4CCOCC4)sc3c2)C1 (stereo unspecified) | n | n | x | n | n | n
CCc1ccc(C(=O)c2cncc(Br)c2)cc1 | n | n | n | n | n | 46
CCC(=O)Nc1ccc(OCc2nc3ccccc3s2)cc1 | 41.2 | n | n | n | n | x
O=C(Oc1ccc2ccc(O)cc2c1)C1CCCCC1 | n | n | n | n | n | x
Cc1ccc(-c2nc3c4ccccc4ccn3c2Cc2ccccc2)cc1 | n | x | x | n | x | n
COc1ccc(-c2nc(NCCCN(C)C)c3ccccc3n2)cc1 | n | n | x | 43 | n | n
O=C(Nc1ncc(Cc2cccc(Cl)c2)s1)c1cccs1 | x | n | n | n | x | 47
COc1cc2nc(N(CCCN(C)C)C(=O)c3ccc(S(=O)(=O)N4CCc5ccccc54)cc3)sc2cc1OC | n | n | n | n | 50.3 | x
Clc1ccc(N=c2ssnc2Cl)nc1 | n | 120 | n | n | n | x
COc1ccccc1NC(=O)N[C@@H]1CC[C@@H](CCn2cc(-c3ccccc3OC)nn2)O[C@@H]1CO | x | x | x | x | x | n
c1ccc(-n2ncc3c(NCc4cccs4)ncnc32)cc1 | 70.7 | n | x | n | n | 45.4
Nc1nnc(/C=C/c2ccccc2Cl)s1 | 54.8 | n | x | n | u | x
CC(C)OCC(O)CN1CCN(CCN2C(=O)c3cccc4cccc(c34)C2=O)CC1 (stereo unspecified) | n | n | n | 33.3 | n | n
CCc1ccc(NC(=O)c2sc3nc4n(c(=O)c3c2C)CCC4)cc1 | n | n | n | n | n | 43.6
COc1ccc(-n2ncc3c(Nc4cccc(C)c4)ncnc32)cc1 | n | n | 120 | n | n | n
Cc1cc(F)ccc1-c1cc(C(=O)NC2CCCCC2)[nH]n1 | n | x | x | n | n | 62
Cc1ccc(NC(=O)CC2C(=O)NCCN2C(=O)c2ccc(F)cc2)cc1 (stereo unspecified) | n | n | n | x | x | x
SMILES | Wnt act | PfHsp90 set2 | MITF act | Glyco luc inh | Vif imaging | esBAF inh
CN(C)S(=O)(=O)c1ccc(N2CCCC2)c(C(=O)Nc2nccs2)c1 | n | n | n | 79 | n | n
CC(=O)c1ccc(NC(=O)c2noc3c2CCC3)cc1 | n | n | n | n | n | n
CCOC(=O)c1ccc(NC(=O)CCSCCc2ccccn2)cc1 | x | x | 86 | n | n | n
CCOC(=O)N/N=C\c1ccccc1OC/C=C/c1ccccc1 | 41.5 | n | n | n | n | 46.0
COCCSc1nnc(NS(=O)(=O)Cc2ccccc2)s1 | n | n | n | n | n | n
Cc1cc(=O)oc2cc(OCC(=O)OC(C)C(=O)Nc3ccc(S(N)(=O)=O)cc3)ccc12 (stereo unspecified) | n | n | n | n | n | x
CCCCC(=O)NC(c1ccccc1Cl)c1ccc2cccnc2c1O (stereo unspecified) | n | n | n | n | n | n
C[C@@H]1CCCCO[C@@H](CN(C)C(=O)CCC(F)(F)F)[C@@H](C)CN([C@H](C)CO)C(=O)c2cc(NS(=O)(=O)c3ccc(F)cc3)ccc2O1 | x | x | x | x | x | n
